These results are taken from PubChem BioAssay (NCATS).

Records with an inconclusive call do not appear. The source made the active and inactive calls. Unless noted, calls come from the whole dose curve; as a rule, active = well fitted curve in either direction with a large enough effect (not every such curve was filed as active); inconclusive = small, poorly fitted or top-dose-only effect, or another doubt; inactive = flat fitted curve, though single readings scatter.

For experiment [1], the target named is Lysosomal acid glucosylceramidase (Homo sapiens) (UniProt P04062). In words: Glucocerebrosidase-p2 (AID 348; in the data active = potency below about 10 µM; note: potency is the fitted concentration of half-maximal effect). As to conditions: purified GBA, blue fluorogenic substrate, 40 min. The method, boiled down:
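Normal human glucocerebrosidase (0.2 nM) with blue fluorogenic substrate (80 uM final) in citrate/phosphate pH 5.9 with 10mM sodium taurocholate, 0.01% tween-20; 40 min RT, NaOH/glycine stop; fluorescence Ex 365/Em 440; AC50 from a titration from 0.6 nM upwards.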

Experiment [2] in a line: AP1 Signaling Pathway (AID 357).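 Note: ME-180 reporter cells stimulated with EGF at its EC50 level; % is set by controls: 0 for no effect and ±100 for the full control effect.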 As to conditions: ME-180 AP-1-bla reporter, EGF-induced, beta-lactamase ratio, 5 h; at 7.69 µM (top of the series) unless noted. In a few lines:
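Read-out was the 460nm/530nm emission ratio (excitation 405nm) after CCF4 loading for 2.5 hours at room temperature. Cells carried an AP-1-driven beta-lactamase reporter, were stimulated with EC50 EGF plus compound for 5 hours, and AC50 values came from titrations.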

Experiment [3] can be described thus: Stat Signaling Pathway (AID 446).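 Note: ME-180 cervical cancer cells given 40 pM IL-6 alongside compound; SIE-controlled beta-lactamase reporter measured as 460/530 nm FRET emission ratio; % is set by controls: 0 for no effect and ±100 for the full control effect.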 The following applies: ME-180 (cervical carcinoma) SIE beta-lactamase reporter, IL-6 stimulated, 5 h; at 7.69 µM (top of the series) unless noted. The method, boiled down:
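Compound effects on IL-6-induced STAT reporter activity were measured in ME-180 cells. After overnight culture, cells were co-treated with 40 pM IL-6 for 5 hrs before beta-lactamase substrate loading at room temperature.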

Experiment [4] concerns the target Glucocorticoid receptor (Homo sapiens) (UniProt P04150). Put plainly: GR-EFC Redistribution (AID 451; calls by dose curve; note: potency is the fitted concentration of half-maximal effect). The following applies: CHO-K1 GR-EFC translocation, beta-gal luminescence, 2 h. In a few lines:
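CHO-K1 cells expressing nuclear EA and GR-ED fragments of b-gal; compounds titrated up to 46 uM final, 2 h at 37 C. GR nuclear translocation read as complemented b-gal luminescence after 1 h RT detection.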

The target of experiment [5] is Mitogen-activated protein kinase 10 (Mus musculus) (UniProt Q61831). In words: JNK3 AlphaScreen Assay (AID 530).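 Note: kinase came from lysate of stimulated human HepG2 cells; signal reports phosphorylation of biotinylated GST-cJun 1-79 at Ser73 with 10 µM ATP; % is set by controls: 0 for no effect and ±100 for the full control effect.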 As to conditions: JNK3 lysate, c-Jun phosphorylation; series mostly up to 57.1 µM. In a few lines:
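Activity was read by AlphaScreen after JNK3-containing HepG2 lysate (cytokine pre-activated) phosphorylated biotinylated GST-cJun with 10 uM ATP at room temperature. Phospho-Ser73 cJun antibody with Protein-A acceptor beads provided detection.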
In general terms: In Alpha technology, singlet oxygen from a donor bead excites a nearby acceptor bead.

For experiment [6], the target named is 3',5'-cyclic-AMP phosphodiesterase 4B (Homo sapiens) (UniProt Q07343). Put plainly: qHTS Assay for Inhibitors of PDE-IV (AID 607; active = well fitted activation curve with a large enough effect in the main read-out, with a control signal flat, not every such curve was filed as active; note: % of control where 0% means no effect). As to conditions: HEK293 ACTOne CNG channel cells, membrane potential fluorescence; series mostly up to 22.9 µM. In a few lines: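 ACTOne HEK293 cells carry a modified cAMP-gated CNG channel and express endogenous PDE4; plated 1000 cells/well, compounds up to 22.9 uM final. Membrane-potential dye fluorescence (ex 535/em 590) was read; parental cells received 10 uM forskolin + 100 uM RO 20-1724.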
Chain of 3',5'-cyclic-AMP phosphodiesterase 4B (Homo sapiens) (Q07343 whole entry, looked up): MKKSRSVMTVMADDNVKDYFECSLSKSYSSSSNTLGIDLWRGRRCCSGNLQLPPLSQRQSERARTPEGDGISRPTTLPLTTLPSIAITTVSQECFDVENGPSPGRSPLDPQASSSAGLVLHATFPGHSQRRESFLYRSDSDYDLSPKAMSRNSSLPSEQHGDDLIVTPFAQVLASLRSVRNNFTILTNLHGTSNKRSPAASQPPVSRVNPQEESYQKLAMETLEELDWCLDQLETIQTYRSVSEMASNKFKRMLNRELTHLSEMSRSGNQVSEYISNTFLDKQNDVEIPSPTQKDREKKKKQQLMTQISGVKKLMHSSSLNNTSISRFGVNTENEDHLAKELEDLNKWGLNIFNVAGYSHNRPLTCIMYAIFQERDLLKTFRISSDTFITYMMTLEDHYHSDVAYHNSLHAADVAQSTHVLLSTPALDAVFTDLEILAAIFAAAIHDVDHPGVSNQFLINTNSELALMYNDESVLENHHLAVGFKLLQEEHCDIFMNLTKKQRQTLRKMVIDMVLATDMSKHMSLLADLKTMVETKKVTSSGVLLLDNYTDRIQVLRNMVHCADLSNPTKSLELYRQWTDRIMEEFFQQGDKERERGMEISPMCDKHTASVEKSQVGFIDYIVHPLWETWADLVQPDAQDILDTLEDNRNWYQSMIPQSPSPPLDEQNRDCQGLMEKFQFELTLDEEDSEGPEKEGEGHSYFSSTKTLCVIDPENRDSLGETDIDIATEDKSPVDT

The nature of experiment [7]: qHTS Assay for Lipid Storage Modulators (AID 1519; calls by dose curve). The following applies: Drosophila S3 cells, BODIPY lipid droplet/cell ratio, laser cytometry, cells loaded with oleic acid; for activity change, negative = inhibition: at 57.5 µM (top of the series). The method, boiled down:
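Cells seeded at 5,000 per well were treated with compounds over a concentration series and loaded with oleic acid (400 uM, as added). Lipid droplet fluorescence (488 nm excitation, 500-530 nm channel) was read by laser-scanning cytometry and normalized to 20 uM Triacsin C.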
A general note: Quantitative high-throughput screening tests each substance at several concentrations.

Experiment [8] in a line: Primary qHTS for small molecule stabilizers of the endoplasmic reticulum resident proteome: Secreted ER Calcium Modulated Protein (SERCaMP) assay (AID 1508630; active = well fitted curve in the direction sought with a large enough effect; an effect the other way counts as inactive or inconclusive; note: % is set by controls: 0 for no effect and ±100 for the full control effect). The following applies: SH-SY5Y GLuc-SERCaMP (Gaussia luciferase released on ER calcium loss) secretion, thapsigargin, luminescence; series mostly up to 38.4 µM. In a few lines: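 The SH-SY5Y reporter protocol was run at 3 concentrations up to 38.3 uM (primary) or 11 concentrations (follow-up): 16 h compound, 100 nM thapsigargin for 4 h, then extracellular luciferase luminescence.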

Experiment [9] deals with Cytochrome P450 3A4 (Homo sapiens) (UniProt P08684). Put plainly: qHTS Assay for Activators of Cytochrome P450 3A4 (AID 885; active = well fitted curve in the direction sought with a large enough effect; an effect the other way counts as inactive or inconclusive; note: nearly all actives have a fitted effect of over 65% in size). As to conditions: recombinant CYP3A4, Luciferin-PPXE luminescence, 60 min; series mostly up to 57.1 µM. The method, boiled down:
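CYP3A4 activity: Luciferin-PPXE O-dealkylation, 25uM substrate, 200mM KPO4, RT throughout. Read-out is luciferase luminescence; higher values reflect activation.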

Where [10] appears, read: measured here: cell count channel max response.
The mark [11] stands for this setting: measured here: lipid channel max response.

Chain of Glucocorticoid receptor (Homo sapiens) (P04150 whole entry, looked up, the tested form may be a part): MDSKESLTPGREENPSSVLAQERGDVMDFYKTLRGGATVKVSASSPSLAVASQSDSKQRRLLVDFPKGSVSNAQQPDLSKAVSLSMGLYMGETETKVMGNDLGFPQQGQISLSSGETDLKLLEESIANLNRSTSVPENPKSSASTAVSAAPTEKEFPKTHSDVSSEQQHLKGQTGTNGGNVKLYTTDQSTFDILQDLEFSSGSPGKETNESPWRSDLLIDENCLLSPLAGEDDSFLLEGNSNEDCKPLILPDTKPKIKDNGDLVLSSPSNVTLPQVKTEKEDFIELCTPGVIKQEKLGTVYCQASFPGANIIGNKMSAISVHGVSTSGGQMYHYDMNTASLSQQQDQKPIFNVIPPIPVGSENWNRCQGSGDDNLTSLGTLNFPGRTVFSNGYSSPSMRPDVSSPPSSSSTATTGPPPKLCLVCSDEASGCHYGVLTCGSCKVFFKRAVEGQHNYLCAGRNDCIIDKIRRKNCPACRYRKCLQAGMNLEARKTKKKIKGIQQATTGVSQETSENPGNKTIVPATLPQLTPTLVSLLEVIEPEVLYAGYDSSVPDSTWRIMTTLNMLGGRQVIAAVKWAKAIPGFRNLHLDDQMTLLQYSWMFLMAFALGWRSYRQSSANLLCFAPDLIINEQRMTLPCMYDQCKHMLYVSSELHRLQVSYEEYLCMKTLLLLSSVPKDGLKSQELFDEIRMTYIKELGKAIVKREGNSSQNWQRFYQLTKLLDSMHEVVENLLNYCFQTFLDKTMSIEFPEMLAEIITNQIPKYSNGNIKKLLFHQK
Chain of Lysosomal acid glucosylceramidase (Homo sapiens) (P04062 whole entry, looked up): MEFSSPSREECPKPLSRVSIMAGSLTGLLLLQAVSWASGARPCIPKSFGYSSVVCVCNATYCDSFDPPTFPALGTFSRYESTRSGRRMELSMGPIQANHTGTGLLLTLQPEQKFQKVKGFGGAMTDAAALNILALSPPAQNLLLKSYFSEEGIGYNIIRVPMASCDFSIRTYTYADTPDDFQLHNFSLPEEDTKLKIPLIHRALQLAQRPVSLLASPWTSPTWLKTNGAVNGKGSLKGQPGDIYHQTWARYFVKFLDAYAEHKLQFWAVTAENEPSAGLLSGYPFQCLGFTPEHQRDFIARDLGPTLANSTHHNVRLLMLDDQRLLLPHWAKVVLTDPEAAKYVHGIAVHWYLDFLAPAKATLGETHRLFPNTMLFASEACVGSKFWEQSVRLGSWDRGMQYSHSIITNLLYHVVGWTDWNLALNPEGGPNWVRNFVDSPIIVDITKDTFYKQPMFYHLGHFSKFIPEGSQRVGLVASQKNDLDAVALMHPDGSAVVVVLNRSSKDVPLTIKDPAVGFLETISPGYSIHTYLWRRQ
Chain of Cytochrome P450 3A4 (Homo sapiens) (P08684 whole entry, looked up): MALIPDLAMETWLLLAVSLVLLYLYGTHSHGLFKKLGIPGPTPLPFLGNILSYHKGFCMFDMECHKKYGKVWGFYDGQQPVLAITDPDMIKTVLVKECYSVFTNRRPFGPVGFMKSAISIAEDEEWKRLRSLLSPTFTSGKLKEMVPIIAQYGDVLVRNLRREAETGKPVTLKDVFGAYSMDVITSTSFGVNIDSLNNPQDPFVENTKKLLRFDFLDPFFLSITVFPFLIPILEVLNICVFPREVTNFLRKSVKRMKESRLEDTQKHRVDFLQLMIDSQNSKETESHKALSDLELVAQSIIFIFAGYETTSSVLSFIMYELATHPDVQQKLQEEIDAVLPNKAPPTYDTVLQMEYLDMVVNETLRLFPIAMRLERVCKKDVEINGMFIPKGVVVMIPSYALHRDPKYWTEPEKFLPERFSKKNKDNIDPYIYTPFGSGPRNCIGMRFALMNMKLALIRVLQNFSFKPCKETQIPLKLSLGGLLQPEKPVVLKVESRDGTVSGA

Regarding `CC(C)CN1CC2(CCN(C(=O)c3csnn3)CC2)C1`, the Potency in experiment [1] is > 11.4 µM (inactive); in [4], > 46 µM (inactive). For the same compound, the activity change, negative = inhibition in [2] is -4.73% (inactive); in [7], -0.802% (inactive). In experiment [3], the activity, negative = inhibition is 4.77% (inactive). For the same compound, the Potency result in [5] and in [6] was “inactive” each time. Also, the max response in experiment [7] (setting [10]) was -2.36%; in [7] (setting [11]), -0.0505%. In experiment [8], the result was inactive.

With `N#Cc1ccc(CN2CCCC3(CCN(C(=O)c4ccco4)CC3)C2)cc1`, the Potency in [1] was > 11.4 µM (inactive); in experiment [4], > 46 µM (inactive). The activity change, negative = inhibition in [2] is -7.19% (inactive); in [7], -5.76% (inactive). Further, the activity, negative = inhibition in experiment [3] was 4.81% (inactive). Moreover, the Potency entry in [5] and in experiment [6] was “inactive” each time. Besides, the max response in experiment [7] (setting [10]) is -5.31%; in [7] (setting [11]), -10.9%. Further, the outcome in experiment [8] was inactive.

As for `N#Cc1ccc(CN2CCCC3(CCN(C(=O)c4csnn4)CC3)C2)cc1`, the Potency in [1] is > 11.4 µM (inactive); in [4], > 46 µM (inactive). Moreover, the activity change, negative = inhibition in [2] was -6.06% (inactive); in experiment [7] it was -0.464% (inactive). In addition, the activity, negative = inhibition in experiment [3] is 1.34% (inactive). The Potency result in experiment [5] and in experiment [6] was “inactive” in each case. Moreover, the max response is -10.9% in experiment [7] (setting [10]) and -8.04% in experiment [7] (setting [11]). Moreover, the result in experiment [8] was inactive.

For `COc1ccc(C(=O)N2CCC3(CC2)CCN(c2ccncc2)CC3)cc1`, the Potency in experiment [1] is > 11.4 µM (inactive); in [4], > 46 µM (inactive). The activity change, negative = inhibition in [2] is 14.4% (inactive); in [7], -1.55% (inactive). Moreover, the activity, negative = inhibition in [3] was 5.85% (inactive). Moreover, the Potency entry in experiment [5], in [6] and in experiment [9] was “inactive” in each case. Further, the values for the max response in [7] (setting [10]) and in experiment [7] (setting [11]) were 12.5% and 14%, respectively. For the same compound, the outcome in experiment [8] was inactive.

Consider `COc1ccc(C(=O)N2CCC3(CCCN(Cc4ccc(C#N)cc4)C3)CC2)cc1`, for which the Potency in experiment [1] is > 11.4 µM (inactive); in experiment [4] it was > 46 µM (inactive). In addition, the activity change, negative = inhibition in experiment [2] is 16.7% (inactive); in experiment [7], -2.89% (inactive). The activity, negative = inhibition in experiment [3] is 2.1% (inactive). Also, the Potency result in experiment [5] and in [6] was “inactive” throughout. The max response in experiment [7] (setting [10]) was -1.58%; in experiment [7] (setting [11]), -2.86%. Besides, the result in experiment [8] was inactive.

Consider `O=C(c1ccncc1)N1CCC2(CCCN(c3ccccn3)C2)CC1`, for which the Potency in experiment [1] was > 11.4 µM (inactive); in experiment [4], > 46 µM (inactive). Also, the activity change, negative = inhibition in experiment [2] is -11.7% (inactive); in experiment [7], 7.75% (inactive). The activity, negative = inhibition in [3] was 4.12% (inactive). In addition, the Potency entry in experiment [5] and in [6] was “inactive” throughout. Besides, the max response is 10.2% in experiment [7] (setting [10]) and 19.9% in [7] (setting [11]). Also, the result in [8] was inactive.

As to `N#Cc1cccc(NC(=O)N2CC3(CCN(C(=O)c4ccco4)CC3)C2)c1`, the Potency is > 11.4 µM (inactive) in [1] and > 46 µM (inactive) in [4]. The activity change, negative = inhibition is -10.9% (inactive) in [2] and 4.67% (inactive) in [7]. The activity, negative = inhibition in [3] is 19.7% (inactive). Moreover, the Potency result in experiment [5] and in experiment [6] was “inactive” in each case. For the same compound, the max response in experiment [7] (setting [10]) was 3.49%; in experiment [7] (setting [11]), 11.7%. The outcome in experiment [8] was inactive.

In the case of `COCC(=O)N1CCC[C@@]2(CCN(c3ccncc3)C2)C1`, the Potency in experiment [1] was > 11.4 µM (inactive); in experiment [4], > 46 µM (inactive). In addition, the results for the activity change, negative = inhibition in [2] and in [7] were -10.7% (inactive) and 1.37% (inactive), respectively. For the same compound, the activity, negative = inhibition in experiment [3] is 5.19% (inactive). The Potency entry in experiment [5] and in experiment [6] was “inactive” throughout. Also, the max response is -0.218% in experiment [7] (setting [10]) and 3.63% in [7] (setting [11]). The outcome in experiment [8] was inactive.
